Results filed as inconclusive are left out. The source made the active and inactive calls. Unless noted, the call rests on the fitted dose curve; in most records, active means well fitted curve in the direction sought with a large enough effect; inconclusive means small, poorly fitted or top-dose-only effect, or another doubt; inactive means no such curve, though single readings can be large; an effect the other way counts as inactive or inconclusive.
Experiments:
[1] = MultiTox-Fluor Cytotoxicity Assay - LYMP1-002 - Live Cells (AID 955)
Summary of the method: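 Human lymphoblastoid LYMP1-002 cells, 2500/well in complete medium, rested 5 hr at 37 C, then exposed to compounds for 16 hr at 37 C. Live-cell protease cleavage of GF-AFC read by fluorescence (Ex/Em 405/510) after 60 min at room temperature; AC50 from Hill fits.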

[2] = MultiTox-Fluor Cytotoxicity Assay - LYMP1-002 - Dead Cells (AID 960); further: nearly all actives have a fitted effect of over 60% in size
Summary of the method: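 Human lymphoblastoid cells (LYMP1-002), 2500/well in complete medium, were exposed to compounds for 16 hr at 37 C. Dead-cell protease activity was read as bis-AAF-R110 fluorescence (Ex/Em 485/520), normalized to DMSO and 15 uM tetraoctylammonium bromide; AC50 from Hill fits.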

[3] = MultiTox-Fluor Cytotoxicity Assay - LYMP1-003 - Dead Cells (AID 961); further: nearly all actives have a fitted effect of over 70% in size
Summary of the method: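 LYMP1-003 human lymphoblastoid cells (2500/well) exposed to compound 16 h at 37 C in complete medium; dead-cell protease read with bis-AAF-R110 fluorescence (Ex/Em 485/520) after 60 min at room temperature. Normalized to DMSO and 15 uM tetraoctylammonium bromide; AC50 from Hill fit.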

[4] = Cell Viability - LYMP1-003 - Assay at 24 hr (AID 963)
Summary of the method: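 Human lymphoblastoid LYMP1-003 cells (2500/well) were rested 5 hr at 37 C, then exposed to compounds in complete medium for 24 hr at 37 C. Cellular ATP was quantified by CellTiter-Glo luminescence, and AC50 values came from Hill fits of concentration-response data.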

[5] = Cell Viability - LYMP1-003 - Assay at 40 hr (AID 964); further: series mostly up to about 92 µM; nearly all actives have a fitted effect of over 60% in size
Summary of the method: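 Human lymphoblastoid LYMP1-003 cells, 2500/well in complete medium, rested 5 hr at 37 C, then exposed to compounds for 40 hr at 37 C. Viability read as intracellular ATP by CellTiter-Glo luminescence; AC50 from Hill fits of concentration-response data.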

[6] = Cell Viability - LYMP2-003 (AID 965);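 further: cells exposed to compounds for 24 h before reading; nearly all actives have a fitted effect of over 50% in size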
Summary of the method: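 CellTiter-Glo luminescence (cellular ATP) after 24 h compound exposure at 37 C in complete medium; 2500 cells/well, 5 h settling beforehand. Concentration-response fitted to standard Hill equation for AC50. Tetraoctylammonium bromide served as positive control.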

[7] = Cell Viability - LYMP2-004 (AID 966); further: nearly all actives have a fitted effect of over 65% in size
Summary of the method: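 Human lymphoblastoid cells (2500/well) in complete medium were treated with compounds for 24 hr at 37 C, then intracellular ATP was measured by CellTiter-Glo luminescence. AC50 values came from Hill-equation fits of concentration-response data.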

[8] = Cell Viability - LYMP2-009 (AID 968); further: series mostly up to about 92 µM; nearly all actives have a fitted effect of over 55% in size
[9] = Cell Viability - LYMP2-011 (AID 969); further: nearly all actives have a fitted effect of over 60% in size
Summary of the method: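 Human lymphoblastoid cells (2500/well) were plated in complete medium, preincubated 5 hr at 37 C, then exposed to compounds for 24 hr at 37 C. Intracellular ATP was read by CellTiter-Glo luminescence, and AC50 came from Hill-equation concentration-response fits.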

[10] = Cell Viability - LYMP2-013 (AID 970); further: series mostly up to about 92 µM; nearly all actives have a fitted effect of over 55% in size
Summary of the method: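 Human lymphoblastoid cells, 2500/well, were preincubated 5 hr at 37 C, then treated with compounds for 24 hr at 37 C in complete medium. Intracellular ATP was read by CellTiter-Glo luminescence; AC50 from Hill-equation fits of concentration-response data.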

[11] = Cell Viability - LYMP2-015 (AID 971); further: nearly all actives have a fitted effect of over 55% in size
Summary of the method: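 Human lymphoblastoid cells (2500/well) in complete medium were preincubated 5 hr at 37 C, then compound-treated 24 hr at 37 C. Intracellular ATP was read by CellTiter-Glo luminescence after 30 min at room temperature; AC50 came from Hill-equation concentration-response fits.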

[12] = Cell Viability - LYMP2-017 (AID 972); further: series mostly up to about 92 µM; nearly all actives have a fitted effect of over 55% in size
Summary of the method: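 Human lymphoblastoid cells (2500/well) were seeded in complete medium, held 5 hr at 37 C, then exposed to compounds for 24 hr at 37 C. Intracellular ATP was read by CellTiter-Glo luminescence after 30 min at room temperature, with AC50 values from Hill-equation fits.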

[13] = Cell Viability - LYMP2-019 (AID 973); further: nearly all actives have a fitted effect of over 55% in size
Summary of the method: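 Human lymphoblastoid cells were seeded at 2500 cells/well, preincubated 5 hr at 37 C, then exposed to compounds for 24 hr at 37 C in complete medium. Intracellular ATP was measured by CellTiter-Glo luminescence; AC50 from Hill fits.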

[14] = Cell Viability - LYMP2-021 (AID 974)
Summary of the method: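 Human lymphoblastoid cells (2500/well) were preincubated 5 hr at 37 C, then exposed to compounds for 24 hr at 37 C in complete medium. Intracellular ATP was read by CellTiter-Glo luminescence; AC50 came from Hill-equation fits of concentration-response data.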

[15] = Cell Viability - LYMP2-023 (AID 975)
Summary of the method: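 Human lymphoblastoid cells (2500/well) were preincubated 5 hr at 37 C, then exposed to compounds for 24 hr at 37 C in complete medium. Cellular ATP was read by CellTiter-Glo luminescence, and AC50 came from Hill-equation fits.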

[16] = Cell Viability - LYMP2-025 (AID 976); further: series mostly up to about 92 µM
Summary of the method: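 Human lymphoblastoid LYMP2-025 cells (2500/well) were pre-incubated 5 hr at 37 C, then treated with compounds for 24 hr at 37 C in complete medium. Viability was read as intracellular ATP by CellTiter-Glo luminescence; AC50 from Hill fits.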

[17] = Cell Viability - LYMP2-002 (AID 977); further: series mostly up to about 92 µM
Summary of the method: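 Luminescent ATP readout (CellTiter-Glo, 30 min room temperature) after 24 h compound exposure at 37 C of a human lymphoblastoid line, 2500 cells/well. AC50 values derived by standard Hill fitting of qHTS concentration-response data.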

[18] = Cell Viability - LYMP2-006 (AID 978); further: series mostly up to about 92 µM; nearly all actives have a fitted effect of over 60% in size
Summary of the method: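 qHTS, 1536-well; 2500 cells/well, 5 hr 37 C; cpd 24 hr 37 C; CellTiter-Glo 30 min RT; luminescence. Tetraoctylammonium bromide pos. ctrl. AC50 via Hill eqn.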

[19] = Cell Viability - LYMP2-007 (AID 979)
Summary of the method: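 Human lymphoblastoid cells (2500/well) were plated in complete medium, incubated 5 hr at 37 C, then exposed to compounds for 24 hr at 37 C. Intracellular ATP was read by CellTiter-Glo luminescence after 30 min at room temperature; AC50 from Hill fits.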

[20] = target: Pyruvate kinase PKM (Homo sapiens) (UniProt P14618); test: qHTS Assay for Activators of Human Muscle Pyruvate Kinase (AID 954; active means well fitted curve in the direction sought with a large enough effect, not every such curve was filed as active)
Sequence of Pyruvate kinase PKM (Homo sapiens) (P14618 whole entry, looked up): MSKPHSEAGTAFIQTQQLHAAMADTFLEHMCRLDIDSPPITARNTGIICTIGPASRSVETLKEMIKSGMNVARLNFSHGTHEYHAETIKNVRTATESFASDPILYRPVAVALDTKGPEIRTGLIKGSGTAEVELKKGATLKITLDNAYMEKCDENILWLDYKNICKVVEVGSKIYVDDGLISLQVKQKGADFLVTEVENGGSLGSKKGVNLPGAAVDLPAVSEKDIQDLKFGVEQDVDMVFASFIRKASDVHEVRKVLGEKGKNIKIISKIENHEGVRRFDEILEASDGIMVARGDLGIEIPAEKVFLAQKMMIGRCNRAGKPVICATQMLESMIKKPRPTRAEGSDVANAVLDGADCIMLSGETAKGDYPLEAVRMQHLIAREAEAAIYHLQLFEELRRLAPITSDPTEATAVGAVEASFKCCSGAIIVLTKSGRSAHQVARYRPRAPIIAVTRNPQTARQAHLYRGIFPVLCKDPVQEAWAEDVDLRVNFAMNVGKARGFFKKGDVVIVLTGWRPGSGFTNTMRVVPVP
Summary of the method: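 Purified human PKM2 (0.1 nM) with 0.5 mM PEP (Km) and 0.1 mM ADP in 50 mM imidazole pH 7.2, KCl, MgCl2, 1 h at room temperature; ATP formed read by coupled luciferase luminescence. Normalized to no-enzyme/110 uM thiadiazolimine inhibition; 0.3 nM enzyme column for activation.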

Measured: outcome

Cc1cc(=O)[nH]c(=S)[nH]1
not listed: [20]
inactive: all other assays above

CN1C(C)(C)CCCC1(C)C
inactive: [20]

O=C1c2cccc(O)c2C(=O)c2c(O)cccc21
inactive: [1] | [2] | [3] | [4] | [5] | [7] | [8] | [10] | [14] | [18] | [19]

CCCC(O)C(CC)CO (stereo not given)
not listed: [20]
inactive: all other assays above

CC(=O)OCC(COC(C)=O)OC(C)=O
not listed: [20]
inactive: all other assays above

O=C1C(c2[nH]c3ccccc3c2O)=Nc2ccccc21
not listed: [20]
inactive: all other assays above

CC(=O)Nc1ccc(C(=O)O)cc1
not listed: [11] | [20]
inactive: all other assays above

CC1CC(OC(=O)c2ccccc2O)CC(C)(C)C1 (stereo not given)
not listed: [20]
inactive: all other assays above

CCCCCCCC(=O)OCC(COC(=O)CCCCCCC)OC(=O)CCCCCCC
not listed: [20]
inactive: all other assays above

Cc1cc(C)nc(NS(=O)(=O)c2ccc(N)cc2)n1
not listed: [20]
inactive: all other assays above

C=CCNC(N)=S
not listed: [20]
inactive: all other assays above

COc1ccc(O)cc1
not listed: [20]
inactive: all other assays above

CCCCCC(N)=O
not listed: [20]
inactive: all other assays above

CC(=O)Nc1cccc(O)c1
not listed: [20]
inactive: all other assays above

Cc1c(N(C)C)c(=O)n(-c2ccccc2)n1C
not listed: [2] | [20]
inactive: all other assays above

CCCCOC(=O)c1ccc(N)cc1
not listed: [20]
inactive: all other assays above

O=C(c1ccccc1)C(O)c1ccccc1 (stereo not given)
not listed: [20]
inactive: all other assays above

NC(=O)CC[C@@H](N)C(=O)O
inactive: [20]

FC(F)(F)C(Cl)Br (stereo not given)
not listed: [20]
inactive: all other assays above

CCN(CC)C(=O)c1cccc(C)c1
not listed: [20]
inactive: all other assays above

CC(=O)Nc1ccccc1
not listed: [20]
inactive: all other assays above

Nc1ccc(S(=O)(=O)c2ccc(N)cc2)cc1
not listed: [20]
inactive: all other assays above

O=C(O)CCCCC1CCSS1 (stereo not given)
not listed: [20]
inactive: all other assays above

CC(=O)NS(=O)(=O)c1ccc(N)cc1
not listed: [20]
inactive: all other assays above
